Active and inactive are the calls of the source. The calls were made as follows: active = hit-call score of the fitted dose curve at least 0.9, where 1 is the maximum; inactive = score below 0.9.
Columns and labels:
[1] = read-out: Urokinase-type plasminogen activator receptor (uPAR), PLAUR (gene 5329); experiment: BSK_4H_uPAR: BioMAP Diversity Plus: 4H Assay for Urokinase-type plasminogen activator receptor (uPAR) Biomarker Activity (AID 2283030); details: primary human endothelial cells (HUVEC); actives raise or lower the signal
Procedure, shortened: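 Human umbilical vein endothelial cells in the 4H system, 24 h after chemical dosing. Cell-surface uPAR measured by ELISA, fitted in both directions versus DMSO; cytotoxicity checked by SRB total protein in parallel cultures.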

[2] = read-out: Vascular endothelial growth factor receptor 2 (Homo sapiens) (UniProt P35968); experiment: BSK_4H_VEGFRII: BioMAP Diversity Plus: 4H Assay for Vascular endothelial growth factor receptor 2 (VEGFR2) Biomarker Activity (AID 2283031); details: primary human endothelial cells (HUVEC); actives raise or lower the signal
Procedure, shortened: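 Primary human umbilical vein endothelial cells (4H system), 24 h exposure; cell-surface VEGFR2 measured by ELISA. Bidirectional fitting versus DMSO; cytotoxicity checked in parallel by SRB total-protein staining.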

[3] = read-out: Vascular cell adhesion molecule 1 (VCAM1), VCAM1 (gene 7412); experiment: BSK_4H_VCAM1: BioMAP Diversity Plus: 4H Assay for Vascular cell adhesion molecule 1 (VCAM1) Biomarker Activity (AID 2283033); details: primary human endothelial cells (HUVEC); actives raise or lower the signal
Procedure, shortened: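 VCAM-1 ELISA read 24 h after chemical dosing of HUVEC in the BioMAP 4H system, with gain or loss of signal fitted relative to DMSO. Parallel SRB staining (560 nm) checked overt cytotoxicity.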

[4] = read-out: Monokine induced gamma interferon (MIG), CXCL9 (gene 4283); experiment: BSK_BE3C_MIG: BioMAP Diversity Plus: BE3C Assay for Monokine induced gamma interferon (MIG) Biomarker Activity (AID 2283035); details: primary human bronchial epithelial cells; actives raise or lower the signal
Procedure, shortened: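 ELISA quantified MIG after 24 h exposure of primary bronchial epithelial cultures, analysed in both directions relative to DMSO. Cytotoxicity tracked in parallel cultures by sulforhodamine B staining.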

[5] = read-out: Transforming growth factor beta 1 (TGFb1), TGFB1 (gene 7040); experiment: BSK_BE3C_TGFb1: BioMAP Diversity Plus: BE3C Assay for Transforming growth factor beta 1 (TGFb1) Biomarker Activity (AID 2283036;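 also: TGF-b1 protein level measured by ELISA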); details: primary human bronchial epithelial cells; actives raise or lower the signal
Procedure, shortened: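 ELISA readout of TGF-b1 from human lung bronchial epithelial primary cells, taken 24 h post-treatment. Gain or loss of signal fitted relative to DMSO baseline, with parallel SRB staining for overt cytotoxicity.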

[6] = read-out: Plasminogen activator inhibitor-1 (PAI1), SERPINE1 (gene 5054); experiment: BSK_BE3C_PAI1: BioMAP Diversity Plus: BE3C Assay for Plasminogen activator inhibitor-1 (PAI1) Biomarker Activity (AID 2283037); details: primary human bronchial epithelial cells; actives raise or lower the signal
Procedure, shortened: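 PAI-1 was measured by ELISA in human primary bronchial epithelial cultures 24 h after chemical dosing, with cytotoxicity checked by SRB total-protein staining in parallel cultures. Activity was fitted in both directions relative to DMSO.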

[7] = read-out: urokinase plasminogen activator (uPA), PLAU (gene 5328); experiment: BSK_BE3C_uPA: BioMAP Diversity Plus: BE3C Assay for urokinase plasminogen activator (uPA) Biomarker Activity (AID 2283038); details: primary human bronchial epithelial cells; actives raise or lower the signal;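 also: uPA protein level quantified by ELISA in cell cultures; uPA read one day after compound addition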
Procedure, shortened: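 Primary human bronchial epithelial cells, uPA measured by ELISA 24 h after dosing. Bidirectional change relative to DMSO; cytotoxicity checked in parallel cultures by sulforhodamine B total-protein staining.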

[8] = read-out: Urokinase-type plasminogen activator receptor (uPAR), PLAUR (gene 5329); experiment: BSK_BE3C_uPAR: BioMAP Diversity Plus: BE3C Assay for Urokinase-type plasminogen activator receptor (uPAR) Biomarker Activity (AID 2283039); details: primary human bronchial epithelial cells; actives raise or lower the signal
Procedure, shortened: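 uPAR levels were measured by ELISA after 24 h compound treatment of primary human bronchial epithelial cells, fitted in both directions relative to DMSO. Parallel SRB staining served as the cytotoxicity read-out.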

[9] = read-out: Interleukin-6 (IL6), IL6 (gene 3569); experiment: BSK_CASM3C_IL6: BioMAP Diversity Plus: CASM3C Assay for Interleukin-6 (IL6) Biomarker Activity for (AID 2283040); details: primary human coronary artery smooth muscle cells; actives raise or lower the signal
[10] = read-out: Tissue plasminogen activator (tPA), PLAT (gene 5327); experiment: BSK_BE3C_tPA: BioMAP Diversity Plus: BE3C Assay for Tissue plasminogen activator (tPA) Biomarker Activity (AID 2283041); details: primary human bronchial epithelial cells; actives raise or lower the signal
Procedure, shortened: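 tPA measured by ELISA 24 h after dosing human primary bronchial epithelial cells (BE3C system). Changes in either direction were fitted against DMSO. Parallel cultures were stained with SRB to flag overt cytotoxicity.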

[11] = read-out: Interleukin-8 (IL8), CXCL8 (gene 3576); experiment: BSK_CASM3C_IL8: BioMAP Diversity Plus: CASM3C Assay for Interleukin-8 (IL8) Biomarker Activity (AID 2283042); details: primary human coronary artery smooth muscle cells; actives raise or lower the signal;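 also: IL-8 protein level quantified by ELISA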
[12] = read-out: Human Leukocyte Antigen - DR isotype (HLADR), HLA-DRA (gene 3122); experiment: BSK_CASM3C_HLADR: BioMAP Diversity Plus: CASM3C Assay for Human Leukocyte Antigen - DR isotype (HLADR) Biomarker Activity (AID 2283043); details: primary human coronary artery smooth muscle cells; actives raise or lower the signal;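 also: cell-surface HLA-DR protein level quantified by ELISA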
[13] = read-out: Macrophage colony-stimulating factor (MCSF), CSF1 (gene 1435); experiment: BSK_CASM3C_MCSF: BioMAP Diversity Plus: CASM3C Assay for Macrophage colony-stimulating factor (MCSF) Biomarker Activity (AID 2283044); details: primary human coronary artery smooth muscle cells; actives raise or lower the signal;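 also: M-CSF protein amount quantified by ELISA after 24 h exposure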
[14] = read-out: Low-density lipoprotein receptor (LDLR), LDLR (gene 3949); experiment: BSK_CASM3C_LDLR: BioMAP Diversity Plus: CASM3C Assay for Low-density lipoprotein receptor (LDLR) Biomarker Activity (AID 2283045); details: primary human coronary artery smooth muscle cells; actives raise or lower the signal;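 also: LDLR protein level on the cell surface quantified by ELISA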
[15] = read-out: Monocyte Chemoattractant Protein-1 (MCP1), CCL2 (gene 6347); experiment: BSK_CASM3C_MCP1: BioMAP Diversity Plus: CASM3C Assay for Monocyte Chemoattractant Protein-1 (MCP1) Biomarker Activity (AID 2283046); details: primary human coronary artery smooth muscle cells; actives raise or lower the signal;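 also: MCP-1 level quantified by ELISA 24 h after dosing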
[16] = BSK_CASM3C_Proliferation: Cell Proliferation Assessment in the BioMAP Diversity Plus: CASM3C Assay (AID 2283047); details: primary human coronary artery smooth muscle cells;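 also: sulforhodamine B total protein stain as relative cell number at 560 nm; sub-confluent cells exposed 48 h before staining; fitted both ways against DMSO so gain or loss of cell number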
[17] = read-out: Monokine induced gamma interferon (MIG), CXCL9 (gene 4283); experiment: BSK_CASM3C_MIG: BioMAP Diversity Plus: CASM3C Assay for Monokine induced gamma interferon (MIG) Biomarker Activity (AID 2283048); details: primary human coronary artery smooth muscle cells; actives raise or lower the signal;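 also: MIG protein level measured by ELISA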
[18] = read-out: serum amyloid A (SAA), SAA1 (gene 6288); experiment: BSK_CASM3C_SAA: BioMAP Diversity Plus: CASM3C Assay for serum amyloid A (SAA) Biomarker Activity (AID 2283049); details: primary human coronary artery smooth muscle cells; actives raise or lower the signal;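 also: SAA protein level quantified by ELISA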
[19] = read-out: Interferon-gamma inducible Protein 10 (IP10), CXCL10 (gene 3627); experiment: BSK_BE3C_IP10: BioMAP Diversity Plus: BE3C Assay for Interferon-gamma inducible Protein 10 (IP10) Biomarker Activity (AID 2283034); details: primary human bronchial epithelial cells; actives raise or lower the signal
Procedure, shortened: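 IP-10 quantified by ELISA in human primary bronchial epithelial cell cultures at 24 hours post-dosing. Gain or loss of signal fitted relative to DMSO; parallel SRB staining assessed overt cytotoxicity.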

Measured: AC50

CCCSP(=O)(OCC)Oc1ccc(Br)cc1Cl (centres undefined)
active: [3] 29.8 µM | [9] 23 µM | [10] 13.4 µM | [16] 32.1 µM
not listed: [19]
inactive: all other assays above

CCNc1nc(Cl)nc(NC(C)(C)C#N)n1
active: [12] 9.89 µM
not listed: [4]
inactive: all other assays above

CCOP(=S)(OCC)OC(Cl)C(Cl)(Cl)Cl (centres undefined)
active: [9] 20 µM | [16] 37 µM
not listed: [4] | [7]
inactive: all other assays above

N#CSCSC#N
inactive: [2] | [19] | [5] | [6] | [7] | [8] | [10] | [14]
active: [1] 5.82 µM | [3] 6.29 µM | [9] 14.4 µM | [11] 16.1 µM | [12] 21.4 µM | [13] 16.1 µM | [15] 20.5 µM | [16] 2.16 µM | [17] 14.1 µM | [18] 30.2 µM

CCc1cccc(C)c1N(C(=O)CCl)C(C)COC (centres undefined)
not listed: [4] | [7]
inactive: all other assays above

C[Si](Cn1cncn1)(c1ccc(F)cc1)c1ccc(F)cc1
not listed: [7] | [19]
inactive: all other assays above

COc1cccc(C(=O)NN(C(=O)c2cc(C)cc(C)c2)C(C)(C)C)c1C
not listed: [4] | [7]
inactive: all other assays above

Cc1nn(-c2cc(NS(C)(=O)=O)c(Cl)cc2Cl)c(=O)n1C(F)F
not listed: [19]
inactive: all other assays above

CC1=NNC(=O)N(/N=C/c2cccnc2)C1
not listed: [7] | [19]
inactive: all other assays above

CCC(CC)Nc1c([N+](=O)[O-])cc(C)c(C)c1[N+](=O)[O-]
active: [3] 20 µM | [9] 26.9 µM | [16] 13.9 µM
not listed: [7] | [19]
inactive: all other assays above

CC1(C(=O)Nc2ccc(O)c(Cl)c2Cl)CCCCC1
not listed: [7] | [19]
inactive: all other assays above

CC(=NC#N)N(C)Cc1ccc(Cl)nc1
not listed: [4] | [7]
inactive: all other assays above

CCCOCC(=Nc1ccc(Cl)cc1C(F)(F)F)n1ccnc1
active: [1] 36.7 µM | [3] 30.7 µM | [6] 30.9 µM | [8] 32.8 µM | [10] 32.8 µM | [15] 26 µM | [16] 32.7 µM | [17] 20 µM
inactive: [9] | [11] | [12] | [13] | [14] | [18]

CON=C(C(=O)OC)c1ccccc1CON=C(C)c1cccc(C(F)(F)F)c1
active: [6] 8.79 µM | [8] 5.37 µM | [9] 1.92 µM | [15] 2.68 µM | [16] 8.75 µM
not listed: [4] | [7] | [19]
inactive: all other assays above

COP(=O)(NC(C)=O)SC (centres undefined)
not listed: [4] | [7] | [19]
inactive: all other assays above

Source: PubChem BioAssay (EPA / NIEHS)
